Screens (PubChem BioAssay)
CASP6 VEID inh: blocks human caspase-6 cleavage activity; P55212; purified caspase-6, Z-VEID-R110 cleavage fluorescence; inhibition, % at 12.5 µM; hit rate 0.53% among 350,000;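 active = mean inhibition across replicates at least about 35%, with every replicate also reaching that limit, limit read from the data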;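 also: 0% = median of neutral control wells and 100% = no fluorescence left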
ALR H2O2 inh: human ALR oxidase inhibition via reduced H2O2. P55789. purified ALR, DTT oxidation, H2O2 HRP-luminol luminescence. inhibition, % (no concentration beside the values). hit rate 3.8% among 290,000. AID 485317;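 active = mean replicate inhibition above about 79%, with every replicate also reaching it, limit read from the data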
NSD2 HMT inh: blocks human histone methyltransferase NSD2; NSD2 peptide methylation, AlphaScreen, 120 min; inhibition, % at 12.5 µM; hit rate 0.54% among 310,000; AID 743445; in the data active = inhibition above about 50%
Glyco luc inh: blocks N-linked glycosylation in D54 reporter cells. D54 ERlucT glycosylation luciferase reporter, 24 h; percent of 100 nM tunicamycin response. reporter increase, % at 12.5 µM. hit rate 0.23% among 360,000. AID 588692;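 active = mean luciferase reporter signal, scaled so untreated is 0 and the glycosylation-blocking control 100, at or above a set limit in every replicate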;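 also: luciferase carries N-glycosylation sites so blocking glycosylation raises the light; 0% = median of neutral control wells and 100% = median of 100 nM tunicamycin wells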
SUMO Mot1 rescue: inhibitors of SUMOylation pathway: yeast Mot1-301 growth rescue; hit rate 1% among 320,000; S. cerevisiae Mot1-301 growth rescue, ATP luminescence, 38.5C; percent above DMSO median, 100 means doubled; growth rescue, % at 18.8 µM; AID 2716;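 active = every valid replicate shows activation above 250% relative to neutral control wells; inactive = the rest, any valid replicate at or below 250%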;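 also: OY570 slx delta 5 strain wells were the positive control but not used for scaling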
CDK5 inh: inhibitors of human CDK5/p35 kinase. Q00535+Q15078. inhibition, % at 10 µM. Recombinant CDK5/p35, ADP-Glo luminescence, 60 min. AID 488839. hit rate 0.01% among 330,000;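 active = highest replicate inhibition of at least 50% and at least 75% of replicates reaching 50%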;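 also: plate controls were DMSO neutral control for no effect and GW8510 at 10 µM for full effect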
Target sequence (Q00535 whole entry, looked up): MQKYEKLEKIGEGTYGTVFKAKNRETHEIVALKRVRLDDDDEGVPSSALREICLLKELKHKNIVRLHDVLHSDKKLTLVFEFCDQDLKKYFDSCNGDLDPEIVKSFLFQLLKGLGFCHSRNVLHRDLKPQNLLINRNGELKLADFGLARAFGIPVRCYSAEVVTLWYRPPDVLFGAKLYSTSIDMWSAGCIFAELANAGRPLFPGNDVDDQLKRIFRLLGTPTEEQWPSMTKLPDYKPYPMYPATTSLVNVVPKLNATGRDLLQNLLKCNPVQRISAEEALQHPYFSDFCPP
Target sequence (Q15078 whole entry, looked up): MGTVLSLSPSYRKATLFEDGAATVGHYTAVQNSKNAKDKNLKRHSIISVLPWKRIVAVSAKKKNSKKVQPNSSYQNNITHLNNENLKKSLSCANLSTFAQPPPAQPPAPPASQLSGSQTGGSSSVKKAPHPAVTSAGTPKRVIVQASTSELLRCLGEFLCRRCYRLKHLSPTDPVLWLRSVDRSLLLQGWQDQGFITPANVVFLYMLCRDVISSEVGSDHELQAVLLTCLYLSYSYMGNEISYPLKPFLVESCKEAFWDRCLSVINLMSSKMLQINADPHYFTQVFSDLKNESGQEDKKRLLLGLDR
Numbers without * were called inactive; u = inconclusive; x = no result shown. Shown are actives, neighbours in structure and some others; about 3.9% of the full set was active somewhere.

SMILES | CASP6 VEID inh | ALR H2O2 inh | NSD2 HMT inh | Glyco luc inh | SUMO Mot1 rescue | CDK5 inh
CCOc1ncccc1C(=O)OCC(=O)Nc1cccc(S(N)(=O)=O)c1 | -7 | 2 | -1 | 1 | -17 | 0
CC(C)NC(=O)N(C)C[C@@H]1OCCCC[C@@H](C)Oc2ccc(NC(=O)C3CCCCC3)cc2C(=O)N([C@H](C)CO)C[C@@H]1C | -2 | x | x | x | x | x
COc1cc(/C=C/C(=O)OCC(=O)NC(=O)NC(C)C)ccc1O | 7 | 99* | 5 | 1 | 0 | -1
CCC(=O)Nc1ccc2c(c1)C(=O)N(C)C[C@@H](OC)[C@H](C)CN(Cc1cccnc1)[C@H](C)CO2 | -1 | x | x | x | x | x
Cc1ccccc1OCC(=O)Nc1ccc(S(=O)(=O)Nc2ccccn2)cc1 | x | 99* | 21 | 1 | 19 | -1
O=C(C[C@@H]1C[C@H]2c3cc(NC(=O)c4cccnc4)ccc3O[C@H]2[C@H](CO)O1)NCc1ccccc1 | -2 | x | x | x | x | x
CCCCNC(=O)c1ccc2c(SCC(=O)O)c3c(nc2c1)CCCC3 | x | x | 2 | 2 | x | -1
O=C(CSC1=NCCS1)NC(NC(=O)CSC1=NCCS1)c1ccccc1 | -1 | 3 | -3 | 1 | -9 | 0
C[C@@H]1CN([C@H](C)CO)C(=O)c2cc(-c3cncnc3)cnc2O[C@@H]1CN(C)C(=O)Cc1ccccc1 | 1 | x | x | x | x | x
COCC(=O)N(C)C[C@H]1Oc2cc(-c3cccnc3)ccc2S(=O)(=O)N([C@@H](C)CO)C[C@H]1C | 1 | x | x | x | x | x
CC(=O)c1ccc(NC(=O)/C(C#N)=C/c2ccncc2)cc1 | 5 | 98* | 1 | 3 | -6 | 0
COc1ccccc1NC(=O)CN1CCSc2ccccc21 | 3 | 80* | 2 | -1 | -16 | 0
Cc1ccccc1N(C)S(=O)(=O)c1nnc(NC(=O)c2ccco2)s1 | 69* | 23 | 11 | -2 | 3 | 0
C[C@@H](NC(=O)C[C@@H]1CC[C@@H]2[C@H](COC[C@@H](O)CN2Cc2cc(F)ccc2F)O1)c1ccccc1 | 3 | x | x | x | x | x
Cc1cccc(NC(=O)CN2CCSc3ccccc32)c1 | 1 | x | 4 | 2 | x | 0
O=C(Nc1nnc(-c2ccc3c(c2)CCCC3)o1)c1c(F)cccc1F | -2 | 95* | -1 | -1 | 3 | 0
O=C(Nc1ccccc1F)c1ccc(Cn2cc(Cl)cn2)cc1 | 1 | 100* | -2 | -1 | 3 | -2
CN(C)CC(=O)c1ccc(-c2ccccc2)cc1 | x | 62 | 11 | -2 | 185 | 3
C/C(=N\NC(=O)COc1ccccc1)c1ccc(O)cc1 | 3 | 100* | -6 | 1 | 178 | 0
O=C(Nc1cccc(Cl)c1)N[C@@H]1CC[C@H](CCNC(=O)C2CCCCC2)O[C@@H]1CO | 2 | x | x | x | x | x
Cc1nc2ccc(C(=O)Nc3ccc(N(C)C)cc3)cc2s1 | 1 | 99* | 0 | -3 | 84 | 0
C[C@@H]1CN([C@H](C)CO)C(=O)c2cc(C#CC3CC3)cnc2O[C@@H]1CN(C)C(=O)Nc1ccc(F)cc1 | -1 | x | x | x | x | x
N[C@@H]1CC[C@H](CCn2cc(-c3ccccn3)nn2)O[C@H]1CO | 0 | x | x | x | x | x
C=CC(=O)Nc1sc2c(c1C(N)=O)CCCC2 | 2 | u | x | -9 | 8 | 16
c1ccn2cc(CSc3nnc4ccccn34)nc2c1 | 2 | -1 | -2 | -5 | -4 | 3
SMILES | CASP6 VEID inh | ALR H2O2 inh | NSD2 HMT inh | Glyco luc inh | SUMO Mot1 rescue | CDK5 inh
COc1ccc(OC)c(CNc2nc3ccccc3n2CCN2CCCCC2)c1 | x | -2 | 7 | -4 | -3 | 1
CCn1c(-c2ccccc2O)n[nH]c1=S | x | 92* | -3 | 4 | -17 | 1
Cc1c(Cl)cnc(NC(=O)COC(=O)/C=C/c2ccco2)c1Cl | 25 | x | -1 | 0 | x | 0
C[C@H](CO)N1C[C@H](C)[C@@H](CN(C)C(=O)Nc2ccc(C(F)(F)F)cc2)Oc2ccc(NC(=O)Cc3cn(C)c4ccccc34)cc2CC1=O | -9 | x | x | x | x | x
CC(C)CC#Cc1ccc2c(c1)O[C@H](CN(C)C(=O)Cc1ccccn1)[C@@H](C)CN([C@@H](C)CO)S2(=O)=O | -1 | x | x | x | x | x
COc1cc(/C=N/NC(=O)CSc2n[nH]c(=O)[nH]c2=O)cc(OC)c1O | -2 | 98* | -1 | 1 | -13 | -4
COC(=O)c1[nH]c2cc(OC)ccc2c1N=CN(C)C | -1 | 88* | 0 | 3 | 3 | 1
COc1ccc(/C=N/NC(=O)c2nn(C)cc2Br)cc1CSCc1ccco1 | 0 | 98* | 1 | -2 | 13 | -1
COc1ccc(NC(=O)Nc2ccccc2F)c([N+](=O)[O-])c1 | 39* | 0 | -2 | -2 | 9 | -7
Cc1noc(C)c1S(=O)(=O)Nc1ccc2c(c1)C(=O)N([C@H](C)CO)C[C@H](C)[C@@H](CN(C)S(=O)(=O)c1ccc(F)cc1)OCCCC[C@@H](C)O2 | 0 | x | x | x | x | x
O=C(O)CCc1ccc(-c2cccs2)n1CC1CCCO1 (configuration not stated) | x | 99* | 0 | 0 | x | -1
O=C1NN(c2ccccc2)C(=O)/C1=C\c1ccccc1 | 2 | 90* | 3 | 4 | 78 | -1
Nc1ccc(Br)c2cccnc12 | 30 | -10 | 99* | 14 | -1 | 0
CCOc1cc(/C=C2/SC(=S)NC2=O)ccc1OC(=O)c1ccco1 | 13 | 98* | 38 | -2 | -11 | 1
COc1cc(O)c(C(CCN2CCOCC2)c2ccc(N(C)C)cc2)c(OC)c1 (configuration not stated) | 2 | 99* | x | -3 | 5 | -2
Oc1ccc(-c2nccc(-c3cccs3)n2)cc1 | x | 89* | 2 | 1 | x | 2
COc1ccc(-c2c(-c3ccc(O)cc3O)n[nH]c2C)cc1OC | x | 88* | 12 | 9 | 5 | 0
COC(=O)CSc1ccc(C#N)c(SCC(=O)OC)c1 | x | 99* | -3 | 3 | 8 | 0
C[C@H](O)C#Cc1cnc2c(c1)C(=O)N([C@@H](C)CO)C[C@@H](C)[C@@H](CN(C)Cc1cccc(F)c1)O2 | -1 | x | x | x | x | x
CCn1c(C)nc2cc(C(=O)N/N=C/c3ccccc3)ccc21 | 2 | -14 | -1 | -5 | 2 | 2
CN1CCN(C(=O)c2cc(Cl)cc(Cl)c2)CC1 | 65* | -5 | -1 | -1 | 293 | 1
Cc1ccc(N2C(=O)CC(SCC(=O)Nc3ccc(S(N)(=O)=O)cc3)C2=O)cc1 (configuration not stated) | 2 | 99* | 3 | 0 | 114 | -3
Cc1ccc(C(=O)C(OC(=O)c2cnccn2)c2ccccc2)cc1 (configuration not stated) | -3 | 0 | -3 | 1 | 1 | -1
C[C@@H]1O[C@@H]1P(=O)(O)O | 4 | -5 | x | 2 | 91 | 1
